# Measured values: PubChem BioAssay (NCATS)
# Several values for one entry are separate records, joined by “and”; a condition that tells them apart may be missing. Equal values may be shown once. Results filed as inconclusive are left out. Activity calls are given as the source filed them. Unless noted, the call rests on the fitted dose curve; in most records, active means well fitted curve in the direction sought with a large enough effect; inconclusive means small, poorly fitted or top-dose-only effect, or another doubt; inactive means no such curve, though single readings can be large; an effect the other way counts as inactive or inconclusive.
# How the values were obtained:
# [1] = molecular target: Tyrosine-protein kinase Yes (Homo sapiens) (UniProt P07947); experiment: qHTS for small molecule inhibitors of Yes1 kinase: Primary Screen (AID 686947); further: nearly all actives have a fitted effect of over 60% in size; further: potency means the concentration at half of the fitted maximal effect
# Tyrosine-protein kinase Yes (Homo sapiens), sequence (P07947 whole entry, looked up): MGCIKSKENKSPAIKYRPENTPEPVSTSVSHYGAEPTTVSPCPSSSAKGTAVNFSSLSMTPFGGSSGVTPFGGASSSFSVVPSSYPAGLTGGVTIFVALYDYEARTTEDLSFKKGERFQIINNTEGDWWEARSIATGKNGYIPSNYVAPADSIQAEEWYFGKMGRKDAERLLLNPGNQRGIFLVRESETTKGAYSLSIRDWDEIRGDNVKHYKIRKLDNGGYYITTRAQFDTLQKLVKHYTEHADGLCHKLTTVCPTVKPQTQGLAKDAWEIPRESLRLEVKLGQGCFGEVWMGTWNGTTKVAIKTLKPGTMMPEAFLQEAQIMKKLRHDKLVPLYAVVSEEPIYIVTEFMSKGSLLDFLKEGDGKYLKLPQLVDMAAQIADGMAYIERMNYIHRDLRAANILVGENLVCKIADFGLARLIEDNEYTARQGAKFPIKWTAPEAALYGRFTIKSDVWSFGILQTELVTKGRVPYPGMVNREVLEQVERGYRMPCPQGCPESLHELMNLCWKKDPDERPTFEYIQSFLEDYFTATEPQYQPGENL
# Method in brief: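 In this qHTS format, inhibition is expressed relative to DMSO controls with enzyme (maximum) and without enzyme (minimum). The 60 min room-temperature reaction uses 0.1 mM ATP, with ADP detected by luminescence.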
# [2] = qHTS for small molecule inhibitors of Yes1 kinase: Counter Assay (AID 686950);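 further: no kinase present so only ADP-Glo detection of a fixed ADP amount is tested; luminescence from ADP-Glo reporting ADP in a fixed ATP and ADP mixture; 0% = DMSO wells with ATP plus ADP and -100% = ATP-only wells without ADP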
# Method in brief: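 Measuring interference with ADP-Glo, the assay ran 60 min at room temperature on an ATP/ADP mix lacking enzyme. Values were normalized to ATP-plus-ADP (maximum) and ATP-only (minimum) DMSO controls.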
# [3] = qHTS Assay for Identifying Gametocytocidal Compounds (AID 743244);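 further: on the % scale 0 is the no-effect control and ±100 the full control effect; actives lower the fluorescent signal which means gametocytes are killed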; conditions: P. falciparum 3D7 stage III-V gametocytes, alamarBlue, 72 h; max response: stronger effect = lower value
# Method in brief: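 Stage III–V gametocytes of P. falciparum 3D7 were seeded at 20,000 cells/well onto pre-dispensed compounds. After 72 h, 37 °C, 5% CO2, alamarBlue was added for another 24 h.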
# [4] = qHTS profiling for inhibitors of Plasmodium falciparum (3D7) proliferation (AID 743322; call rule not given here;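 further: infected erythrocytes exposed to compound for 72 h before lysis; 100% = DMSO vehicle wells and 0% = 0.29 µM artemisinin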); conditions: P. falciparum 3D7 proliferation; at 28.7 µM (top of the series) unless noted
# Method in brief: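 Parasite DNA was quantified by SYBR Green I fluorescence (ex 485, em 535 nm) after overnight lysis in saponin/Triton buffer at room temperature. Cultures at 0.3% parasitemia and 2.5% hematocrit were first exposed to compound for 72 h at 37 C; signals were normalised to artemisinin (0.29 uM) and vehicle wells.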
# [5] = qHTS profiling for inhibitors of Plasmodium falciparum (DD2) proliferation (AID 743323; call rule not given here); conditions: lower = more inhibition; at 28.7 µM (top of the series) unless noted
# Method in brief: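 P. falciparum Dd2-infected erythrocytes (0.3% parasitemia, 2.5% hematocrit) exposed 72 h at 37 C, 5% CO2. Lysis with SYBR Green, overnight at room temperature, fluorescence 485/535 nm; normalized to 0.29 uM artemisinin and DMSO.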
# [6] = molecular target: Arylsulfatase A (Homo sapiens) (UniProt P15289); experiment: qHTS screen for enhancers of Arylsulfatase A (ASA1): LOPAC Validation Assay (AID 720538); conditions: outcome: dose series up to 57.5 µM; further: 0% is about no effect
# Arylsulfatase A (Homo sapiens), sequence (P15289 whole entry, looked up): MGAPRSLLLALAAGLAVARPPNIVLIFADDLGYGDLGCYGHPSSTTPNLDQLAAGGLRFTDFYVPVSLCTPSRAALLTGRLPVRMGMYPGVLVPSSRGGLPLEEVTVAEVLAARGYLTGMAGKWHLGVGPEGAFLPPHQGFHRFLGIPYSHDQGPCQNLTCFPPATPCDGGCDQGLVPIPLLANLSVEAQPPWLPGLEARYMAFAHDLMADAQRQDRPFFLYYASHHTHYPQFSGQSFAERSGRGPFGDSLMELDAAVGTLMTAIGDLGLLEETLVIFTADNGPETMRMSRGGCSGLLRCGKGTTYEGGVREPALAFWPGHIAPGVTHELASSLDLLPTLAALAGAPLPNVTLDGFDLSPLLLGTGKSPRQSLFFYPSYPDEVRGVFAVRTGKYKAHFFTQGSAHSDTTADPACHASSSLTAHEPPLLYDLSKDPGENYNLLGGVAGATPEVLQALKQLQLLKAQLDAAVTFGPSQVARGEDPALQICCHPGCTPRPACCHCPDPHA
# Method in brief: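 Read-out: fluorescence at Ex=525/Em=598 nm after 1N NaOH final stop. Patient fibroblasts carrying ASA-I179S had 48h compound exposure, then 14h room-temperature pNCS hydrolysis (0.5mM final) in lysis buffer. Signal increase = enhanced activity.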
# [7] = qHTS for compounds that reverse cellular toxicity of Amyloid beta (A-beta) peptide in yeast: LOPAC Validation Assay (AID 720559);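 further: plate controls were DMSO for no effect and equimolar ferric chloride plus clioquinol rescue for full effect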
# Method in brief: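 OD600 growth readout after 48 hr at 30 C; A-beta-toxic yeast plus pinned compounds in medium. Normalization: DMSO = negative, equimolar FeCl3 + clioquinol = positive.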
# [8] = qHTS for Activators of Parkin Expression: LOPAC Validation Assay (NLuc Reporter) (AID 720572;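 further: 0% = DMSO and 100% = positive control compound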)
# Method in brief: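 Cells harboring the Parkin-promoter coincidence reporter were treated for 24 h at seven concentrations. NLuc output was measured sequentially after the FLuc channel and scaled between DMSO and positive control values.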
# [9] = qHTS for Activators of Parkin Expression: LOPAC Validation Assay (FLuc Reporter) (AID 720573;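 further: 0% = DMSO and 100% = positive control compounds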)
# Method in brief: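 FLuc luminescence read-out from a neuronal line expressing a Parkin-promoter-driven coincidence reporter. Cells treated 24 h at 37 C, 5% CO2 with compounds at 7 concentrations; signal increase normalized to DMSO and positive control.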
# [10] = molecular target: T1, Hexokinase-4 (Homo sapiens) + Glucokinase regulatory protein (Homo sapiens) (UniProt P35557+Q14397); experiment: qHTS assay for inhibitors of recombinant human GCK-GKRP interaction: Diaphorase-coupled assay (AID 743205)
# T1 sequence (P35557 whole entry, looked up): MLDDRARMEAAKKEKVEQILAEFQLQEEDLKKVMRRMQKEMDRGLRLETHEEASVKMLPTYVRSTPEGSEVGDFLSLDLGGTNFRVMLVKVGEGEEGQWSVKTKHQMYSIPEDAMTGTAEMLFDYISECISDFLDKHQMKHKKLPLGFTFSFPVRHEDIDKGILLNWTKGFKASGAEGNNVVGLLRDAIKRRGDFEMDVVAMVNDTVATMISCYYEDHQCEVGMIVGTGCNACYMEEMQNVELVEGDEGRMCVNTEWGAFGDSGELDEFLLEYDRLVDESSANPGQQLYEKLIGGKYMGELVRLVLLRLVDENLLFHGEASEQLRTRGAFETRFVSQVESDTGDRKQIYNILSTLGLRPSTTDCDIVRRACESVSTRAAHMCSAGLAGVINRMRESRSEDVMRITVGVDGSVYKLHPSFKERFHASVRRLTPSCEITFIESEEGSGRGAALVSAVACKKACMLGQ
# T1 sequence (Q14397 whole entry, looked up): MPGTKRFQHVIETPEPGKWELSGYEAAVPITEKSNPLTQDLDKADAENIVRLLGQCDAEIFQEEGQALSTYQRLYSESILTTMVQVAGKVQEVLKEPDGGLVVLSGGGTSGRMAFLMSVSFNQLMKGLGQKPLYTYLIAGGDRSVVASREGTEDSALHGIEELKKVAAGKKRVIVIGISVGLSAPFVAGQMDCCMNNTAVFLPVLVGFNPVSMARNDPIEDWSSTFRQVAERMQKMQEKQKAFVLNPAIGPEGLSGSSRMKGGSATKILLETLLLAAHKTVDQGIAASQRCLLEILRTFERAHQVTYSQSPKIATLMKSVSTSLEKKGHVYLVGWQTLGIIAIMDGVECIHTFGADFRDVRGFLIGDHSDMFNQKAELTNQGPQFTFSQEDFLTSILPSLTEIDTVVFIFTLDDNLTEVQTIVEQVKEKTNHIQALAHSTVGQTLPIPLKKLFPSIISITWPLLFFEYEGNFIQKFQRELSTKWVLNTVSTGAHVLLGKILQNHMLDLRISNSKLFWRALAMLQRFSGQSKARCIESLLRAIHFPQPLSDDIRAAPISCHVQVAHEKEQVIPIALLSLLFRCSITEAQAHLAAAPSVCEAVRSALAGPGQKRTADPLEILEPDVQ
# Method in brief: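 Resorufin fluorescence (525/590 nm), read each minute over 30 min, reports GCK activity coupled via G6PDH and diaphorase. Reaction: 10 nM GST-GCK, 10 nM FLAG-GKRP, 5 mM glucose, 0.4 mM ATP, 0.15 mM NADP+, 0.1 mM resazurin.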
# [11] = molecular target: T1, Hexokinase-4 (Homo sapiens) + Glucokinase regulatory protein (Homo sapiens); experiment: qHTS assay for inhibitors of recombinant human GCK-GKRP interaction: HTRF assay (AID 743207);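 further: 0% = DMSO with GCK present and -100% = DMSO wells lacking GCK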
# Method in brief: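 HTRF read-out (ex 320 nm; 615/665 nm emission) after 60 min RT equilibration of 5 nM GST-GCK, 5 nM FLAG-GKRP, 2 uM S6P, compound and anti-FLAG/anti-GST detection antibodies; signal normalized between DMSO wells with and without GCK.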
smiles,measurement,setting,value
COCCNCCCn1c(C(=O)CF)c(-c2ccc(C)cc2)c2c(N)ncnc21,Potency,[1],inactive
same,outcome,[2],inactive
same,max response,[3],-16.2% (inactive)
same,remaining parasite growth % (stronger effect = lower value),[4],72.8%
same,"activity, percent of control",[5],77.9%
COc1ccccc1-c1cccc(-c2c(O)c3cc(C#N)c(Cl)cc3[nH]c2=O)c1,Potency,[1],inactive
same,outcome,[2],inactive
same,max response,[3],99.8% (inactive)
same,remaining parasite growth % (stronger effect = lower value),[4],97.4%
same,"activity, percent of control",[5],76%
CC1(C)Cc2c(-c3ccccc3)c(-c3ccc(Cl)cc3)c(CC(=O)O)n2C1,Potency,[1],inactive
same,outcome,[2],inactive
same,max response,[3],1.94% (inactive)
same,remaining parasite growth % (stronger effect = lower value),[4],6.49%
same,"activity, percent of control",[5],13.4%
CCOc1cc(C(=O)Nc2ccc(Cl)c(-c3nc4ccccc4[nH]3)c2)cc(OCC)c1OCC,Potency,[1],inactive
same,outcome,[2],inactive
same,max response,[3],-21.5% (inactive)
same,remaining parasite growth % (stronger effect = lower value),[4],1.56%
same,"activity, percent of control",[5],15.9%
Fc1ccc(Cl)cc1-c1nc(Nc2ccncc2)c2nccnc2n1,Potency,[1],inactive
same,outcome,[2],inactive
same,max response,[3],-14.2% (inactive)
same,remaining parasite growth % (stronger effect = lower value),[4],5.45%
same,"activity, percent of control",[5],25.3%
Cc1cc(Nc2nc(N[C@@H](C)c3ncc(F)cn3)ncc2Cl)n[nH]1,Potency,[1],772 nM (active)
same,outcome,[2],inactive
same,max response,[3],8.89% (inactive)
same,remaining parasite growth % (stronger effect = lower value),[4],108%
same,"activity, percent of control",[5],100%
O=C(OCC#CCSc1nnc(-c2ccc3ccccc3c2)o1)c1cc2ccccc2s1,Potency,[1],inactive
same,outcome,[2],inactive
same,max response,[3],9.28% (inactive)
same,remaining parasite growth % (stronger effect = lower value),[4],117%
same,"activity, percent of control",[5],105%
O=C(O)[C@@H](c1ccc(OCc2ccc3ccccc3n2)cc1)C1CCCC1,Potency,[1],inactive
same,outcome,[2],inactive
same,max response,[3],46.8% (inactive)
same,remaining parasite growth % (stronger effect = lower value),[4],114%
same,"activity, percent of control",[5],96.9%
C[C@]1(c2nc3c(C(N)=O)cccc3[nH]2)CCCN1,Potency,[1],inactive
same,outcome,[2],inactive
same,max response,[3],20.1% (inactive)
same,remaining parasite growth % (stronger effect = lower value),[4],93.1%
same,"activity, percent of control",[5],87.4%
Nc1nccc(-c2ccc3noc(-c4ccc(Cl)cc4)c3c2)n1,Potency,[1],inactive
same,outcome,[2],inactive
same,max response,[3],-14.8% (inactive)
same,remaining parasite growth % (stronger effect = lower value),[4],77.1%
same,"activity, percent of control",[5],76.1%
CC(C)C[C@H](NC(=O)[C@@H](O)[C@H](N)Cc1ccccc1)C(=O)O,outcome,[2],inactive
same,outcome,[6],inactive
same,outcome,[7],inactive
same,Potency,[8],inactive
same,outcome,[9],inactive
same,outcome,[10],inactive
same,outcome,[11],inactive
same,max response,[3],-20.9% (inactive) and 9.59% (inactive)
same,remaining parasite growth % (stronger effect = lower value),[4],2.82%
same,"activity, percent of control",[5],6.99%
C#Cc1cccc(Nc2ncnc3cc(OCCOC)c(OCCOC)cc23)c1,outcome,[2],inactive
same,max response,[3],10.7% (inactive) and -0.582% (inactive)
same,remaining parasite growth % (stronger effect = lower value),[4],12.2%
same,"activity, percent of control",[5],27.9%
CC(C)(N)C(=O)N[C@H](COCc1ccccc1)C(=O)N1CCC2(CC1)CN(S(C)(=O)=O)c1ccccc12,Potency,[1],inactive
same,outcome,[2],inactive
same,remaining parasite growth % (stronger effect = lower value),[4],88.9%
same,"activity, percent of control",[5],10.9%
CC(=O)NC(C)c1ccc(Oc2ccc(OC(C)C)cc2)cc1 (stereo not drawn),outcome,[2],inactive
same,max response,[3],-4.97% (inactive)
same,remaining parasite growth % (stronger effect = lower value),[4],69.9%
same,"activity, percent of control",[5],93.5%
Cc1ccnc(NS(=O)(=O)c2ccc(NC(=O)Nc3ccc(S(=O)(=O)Nc4nccc(C)n4)cc3)cc2)n1,outcome,[2],inactive
same,max response,[3],-10.8% (inactive)
same,remaining parasite growth % (stronger effect = lower value),[4],12%
same,"activity, percent of control",[5],27.4%
CCN(c1ccccc1)c1cc(NC)[n+](C)c(C)n1,Potency,[1],inactive
same,outcome,[2],inactive
same,remaining parasite growth % (stronger effect = lower value),[4],76.6%
same,"activity, percent of control",[5],73.7%
COc1cc(F)c(F)c(Nc2ccc(I)cc2F)c1NS(=O)(=O)C1(C[C@H](O)CO)CC1,outcome,[2],inactive
same,max response,[3],19.8% (inactive)
same,remaining parasite growth % (stronger effect = lower value),[4],83.5%
same,"activity, percent of control",[5],78.6%
CCCCCCCc1ccc(CCc2cccc(O)c2C(=O)O)cc1,outcome,[2],inactive
same,max response,[3],25.6% (inactive)
same,remaining parasite growth % (stronger effect = lower value),[4],93%
same,"activity, percent of control",[5],88.3%
O=c1ncn2nc(Sc3ccc(F)cc3F)ccc2c1-c1c(Cl)cccc1Cl,Potency,[1],inactive
same,outcome,[2],inactive
same,max response,[3],5.63% (inactive)
same,remaining parasite growth % (stronger effect = lower value),[4],32.8%
same,"activity, percent of control",[5],80.3%
